# Laboratory results published in PubChem BioAssay AID764 (NMMLSC, 2007).
# Screen size: about 190,000 compounds; about 220 (0.12%) were called active. Inconclusive results (about 2%) are left out. The list comes from a sample in which actives are over-represented; it also holds similar structures and randomly drawn compounds. Values without a mark were called inactive.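 Rule for the calls: active = GTP binding at least 20 percentage points away from the 100% baseline, in either direction, so actives lie on both sides; inconclusive = Compound likely fluorescent itself, or too few beads counted; inactive = the rest.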
# Target: Ras-related C3 botulinum toxin substrate 1 (Homo sapiens) (UniProt P63000)
# Assay: GTP binding modulators of activated mutant Rac1, primary screen, biochemical, bead-based flow cytometry, multiplex, fluorescent GTP (AID 764)
# Details: GST-Rac1 activated beads, at 10 µM, actives lie on both sides, 100% means binding = to untreated wells
row,Structure (SMILES),percent activity (GTP binding) [%]
1,COC(=O)NNC1=CC(=O)CC(C)(C)C1,97
2,COC(=O)C(NS(=O)(=O)c1ccc(F)cc1)c1ccccc1 (stereo not given),96
3,Cc1c(Cl)c([N+](=O)[O-])nn1CC(=O)NCC1CCCO1 (stereo not given),96
4,CCOC(=O)c1[nH]cnc1C(=O)Nc1ccccc1C,95
5,COc1cc(/C=C/C(=O)OCC(=O)NC(=O)NCc2ccccc2)ccc1OCC#N,90
6,Cc1ccc(CN2CCN(Cc3cccc(C)n3)CC2CCO)cc1 (stereo not given),94
7,Cc1ccc(NC(=S)NC(=O)c2ccc(-c3ccccc3)cc2)c(C)c1,92
8,COc1ccc(C2=NN(c3ccccc3)C(c3cccs3)C2)cc1 (stereo not given),94
9,Cn1cc(Cl)c(C(=O)NNC(=S)Nc2cccc(Cl)c2)n1,91
10,O=S(=O)(NCCc1ccc(F)cc1)c1cccc2cccnc12,96
11,COc1ccc(/C=C/C(=O)c2ccc(OC)cc2O)cc1,96
12,COc1ccc(C(=O)COC(=O)c2nn(C)c(=O)c3ccccc23)c(OC)c1,92
13,CC(=O)c1c(-c2ccccc2)c2ccccc2[nH]c1=O,96
14,O=C(CP(=O)(c1ccccc1)c1ccccc1)N1CCOCC1,92
15,CCn1c(SCC(=O)Nc2nccs2)nnc1-c1ccco1,95
16,Cn1c(CCC(=O)OCC(=O)NCc2ccccc2Cl)nc(=O)c2ccccc21,95
17,CC[n+]1c(C)n(-c2ccccc2)c2ccc(NC(C)=O)cc21,96
18,CCOc1cc(/C=N/NC(=O)c2ccc(CSc3nncn3C)cc2)ccc1OCC(=O)N1CCOCC1,93
19,CCS(=O)(=O)c1ccc(O)c(NC(=O)COc2ccc(Cl)cc2)c1,95
20,OCCC1CN(Cc2cccc(OC3CCCC3)c2)CCN1Cc1ccsc1 (stereo not given),95
21,O=C(/C=C\c1cn(-c2ccccc2)nc1-c1cccs1)N1CCOCC1,103
22,C/C(N)=C(/C#N)C(=O)COC(=O)C1CCN(C(=O)c2ccc(Cl)cc2)CC1,97
23,Cc1nc2cc(NCc3cccs3)ccc2n1C,97

row,Structure (SMILES),percent activity (GTP binding) [%]
1,COC(=O)C1=C(C)NC(=O)CC1c1ccccc1OC (stereo not given),99
2,Cc1cccc2c1N(CCOc1ccccc1)C(=O)C2=O,98
3,CCCCc1ccc(NC(=S)NCCCN2CCOCC2)cc1,94
4,CCc1ccc(N2CC(O)=C(c3nc4ccccc4c(=O)[nH]3)C2=N)cc1,94
5,COc1ccc(C2=NN(C(=O)CCC(=O)O)C(c3cccs3)C2)cc1OC (stereo not given),96
6,O=C1CC(=O)Nc2cc(S(=O)(=O)N3CCN(c4cccc(C(F)(F)F)c4)CC3)ccc2N1,93
7,CCN(CCn1cccn1)C(=O)CC1C(=O)NCCN1Cc1cccc(OC)c1OC (stereo not given),93
8,COc1ccc(-c2nc(N)sc2C2(O)C(=O)Nc3c(Br)cc(F)cc32)cc1OC (stereo not given),95
9,COc1ccc(NC(=O)c2c(SC)nsc2SC)cc1,100
10,O=C1c2ccccc2C(=O)N1CCC(O)C[N+](=O)[O-] (stereo not given),98
11,COc1ccc(NC(=O)/C(C#N)=C\c2cc(OC)c(OCc3ccc(C(=O)O)cc3)cc2Br)cc1,89
12,CC(NC(=O)COC(=O)c1ccc(Cl)cc1O)c1ccc(F)cc1 (stereo not given),99
13,COc1cc(/C=N/NC(=S)Nc2cccnc2)cc(OC)c1O,89
14,NC(=O)C1CCN(C(=O)COc2cccc3cccnc23)CC1,95
15,CCN(CC)CCNC(=O)c1ccc(NC(=O)c2c(F)cccc2Cl)cc1,99
16,CCc1cccc(OC2OC(CO)C(O)C(O)C2NC(C)=O)c1 (stereo not given),97
17,CCOc1ccc(CCN2C(=O)c3cccnc3C2=O)cc1OCC,97
18,Cc1cc(N2CCOCC2)nc2ccc(NC(=S)N3CCN(Cc4ccccc4)CC3)cc12,96
19,CN(C)C(=O)c1cccn(Cc2cccc(C(F)(F)F)c2)c1=O,94
20,CN(C)S(=O)(=O)Oc1ccccc1C(=O)Nc1ccccc1Cl,99
21,CCOC(=O)C1=C(CC)OC(N)=C(C#N)C1c1ccc(F)cc1F (stereo not given),93
22,CNC(=O)COc1ccc(S(=O)(=O)Nc2ccccc2)cc1,98
